Laboratory results published in ChEMBL document CHEMBL4513216, “Probing the Open Global Health Chemical Diversity Library for Multistage-Active Starting Points for Next-Generation Antimalarials” (ACS Infect Dis, 2020).
The whole screen tested about 69,000 compounds, of which about 8,600 (12%) showed an effect of 50% or more. This is one part of a sample in which strong results are shown more often than they occur.

Tested on: Plasmodium berghei
Assay: Screen against P. berghei liver stage (PbLuc), transformed with Luciferase, at 10uM
Type: functional, HepG2
Settings: tested at 10 uM

| Compound | INHIBITION |
| --- | --- |
| COc1cccc(OCC(=O)NS(=O)(=O)c2ccc(Br)s2)c1 | 17.5% |
| CC(C)(C)n1cc(C(=O)N2CCN(Cc3cccnc3)CC2)cn1 | -39.67% |
| O=C(Cc1ccccc1)N1CC[C@H]2[C@@H]1CCC(=O)N2Cc1ccncc1 | 3.25% |
| CC(CNC(=O)c1cn(-c2ccccc2)nn1)Cn1cccn1 (centres undefined) | 20.2% |
| CCc1noc(-c2cccc(C(=O)O)c2)n1 | -30% |
| CCC(C(=O)NCc1nc(C)cc(C(F)(F)F)n1)n1cccn1 (centres undefined) | 8.08% |
| CCc1noc(CN2CCCN(Cc3cccs3)CC2)n1 | -47.6% |
| Cn1cc(S(=O)(=O)NC(=O)C2(c3ccccc3)CCC2)cn1 | 2.97% |
| CN1C(=O)CO[C@H]2CCN(C(=O)Cc3ccc4c(c3)CCCC4)CC[C@@H]21 | 10.65% |
| O=C1CCC2(CCC(NC(=O)NCc3ccccc3)CC2)N1 (centres undefined) | -46.7% |
| CC(C)n1cnc2c1C(C(=O)NCCO)N(Cc1ccccc1)CC2 (centres undefined) | -18.4% |
| Cc1ncc(CN2Cc3ccccc3OC3(CCC(CO)CC3)C2)cn1 (centres undefined) | 47.2% |
| Cc1nn2cc(CCNC(=O)c3cc(C(C)C)nn3C)nc2s1 | 82.7% |
| CCOCc1ccc(CNC2=NCCCN2)cc1 | 47.1% |
| Cc1nn(C)c(N(C)C)c1CNC1CCOc2c(Cl)cccc21 (centres undefined) | -17.7% |
| Cc1nc(CN(C)C2CCN(Cc3nc4ccccc4s3)C2)no1 (centres undefined) | 60% |
| COCCN1C(=O)[C@@H]2CC[C@H]1CN(C(=O)COc1ccc(F)c(Cl)c1)C2 | -102% |
| O=C(COc1ccccc1F)NCCC(O)c1ccoc1 (centres undefined) | -16.9% |
| CC(C)c1cc(N(C)Cc2cc(C3CC3)on2)n2nccc2n1 | 32.5% |
| O=c1c(NCCNCCO)c(N2CCN(c3ccc(F)cc3)CC2)c1=O | 23% |
| CSC(C)C(=O)N(C)CC(=O)Nc1ccc(Br)cn1 (centres undefined) | -17.6% |
| O=c1ccc(-n2ccnc2)nn1CCNS(=O)(=O)c1ccc(F)c(Cl)c1 | -1.99% |
| O=S(=O)(c1cn[nH]c1)N1CCC(O)(CN2CCC(F)(F)CC2)C1 (centres undefined) | -5.452% |
| O=C1N(CCO)CCCC12CCN(Cc1nnc(C3CC3)o1)C2 (centres undefined) | 61.1% |
| Cc1ccc(C(=O)NC2CCN(C(=O)Nc3ccccn3)CC2)o1 | -1.58% |
| COc1ccc(CC(=O)N2CCN(C)c3ncccc3C2)cc1 | 8.44% |

| Compound | INHIBITION |
| --- | --- |
| COc1ncccc1C(=O)NC1CCOc2ccccc21 (centres undefined) | 33.3% |
| CN1CC2(CCN(C(=O)c3cccnc3)CC2)c2cccc(F)c21 | 31.5% |
| COCCC(=O)Nc1cnn(COc2ccc(F)cc2Cl)c1 | 50.4% |
| Cn1cc(CNC2CCCOc3c2ccc2ccccc32)cn1 (centres undefined) | -28.7% |
| CCOC(=O)c1s/c(=N\C(=O)COc2cnc(C)cc2O)[nH]c1C | 3.52% |
| CC(C)OCc1nn(C)c2c1CN(Cc1cccs1)CC2 | 35.8% |
| O=C(C1CCOC1)N1CCC2(CC1)COC2 (centres undefined) | 19.8% |
| CN(C)S(=O)(=O)N1CCC(c2cccc(Cc3ccccc3Cl)n2)CC1 | 96% |
| CCCC(O)CN1CCC(=O)N(Cc2ccccc2)Cc2ccccc21 (centres undefined) | -30% |
| OC1CCN(Cc2ccc(CNc3ccc(Cl)cn3)cc2)CC1 | 54.3% |
| Cc1ccc(C(=O)N2CCC3(CC2)COCCN(S(C)(=O)=O)C3)cc1C | -4.88% |
| c1cc(CN2CCCCC2)cc(NCc2cc[nH]n2)c1 | 2.22% |
| Cc1ccoc1C(=O)N1C[C@@H]2COC[C@]2(COCc2cccnc2)C1 | -34.7% |
| CC(=O)N1CCCC(C(=O)c2cnn(-c3ccc(F)cc3)c2N)C1 (centres undefined) | 24.425% |
| CCCC(=O)NC1CCc2c(ccc(=O)n2Cc2csc(C)n2)C1 (centres undefined) | 17.6% |
| Cc1cc(O)c(OCC(=O)Nc2nc3c(s2)CCCC3)cn1 | 40% |
| Cc1nc(N2CCN(C(=O)c3ccccn3)CC2)c2c(n1)c(C)nn2C | 12.6% |
| Cc1cnn(-c2cccc(N3CCN(c4cc(C)nc(C)n4)CC3)n2)c1 | 85.5% |
| Cn1ccnc1CN1CCCC(CO)(CCc2ccccc2)C1 (centres undefined) | 16.6% |
| Cc1csc(C(Cc2ccsc2)NC(=O)CN(C)Cc2cccnc2)n1 (centres undefined) | 42.6% |
| COC[C@H]1CCC[C@]12CN(C(=O)NCc1ccccc1)CCO2 | -1.58% |
| O=C(CC1CCCC1)NCCS(=O)(=O)N1CCN(c2ncccn2)CC1 | -73.6% |
| CN(C)C[C@]12COC[C@H]1CN(Cc1ccccn1)C2 | 87.7% |
| OCc1ccc(-c2c(-c3ccccc3)ncn2CCN2CCOCC2)o1 | 53.3% |
| CCN1C[C@H]2CCN(C(=O)c3cc[nH]n3)CC[C@H]2S1(=O)=O | 63.5% |
| Cc1cccc(CNC2CC(=O)N(Cc3cccc(F)c3)C2)c1 (centres undefined) | 13.87% |

| Compound | INHIBITION |
| --- | --- |
| CS(=O)(=O)N1CCC2(CC1)CC(NCc1ccccn1)c1ccccc12 (centres undefined) | 45.7% |
| CCCC(=O)N1CC[C@@H]2[C@H](CC1)N(Cc1cccc(C)n1)CCS2(=O)=O | 57.1% |
| Cc1noc(C)c1CCC(=O)N1CCCN(CC(N)=O)CC1 | 37.95% |
| CCC(NC(=O)c1cccc(N2CCCC2=O)c1)c1ccc(OC)cc1 (centres undefined) | 52.6% |
| O=C(NCC1CC1)c1nc(COc2ccc3c(c2)OCO3)no1 | -12.6% |
| NC(=O)NC(=O)CCSCc1cc(F)cc2cccnc12 | -28.9% |
| CC(C)N1CCC(N2CCN(C3CCCCC3)CC2CCO)CC1 (centres undefined) | 22% |
| COC(=O)c1ccc(N2CCN(CCS(C)(=O)=O)C(C)C2)cc1 (centres undefined) | 0.411% |
| Cc1noc(C)c1CN1CCCC2(CCN(C(=O)N3CCOCC3)C2)C1 (centres undefined) | 26% |
| CSCC[C@H](NC(=O)Cn1ccc2ccc(Cl)cc21)C(=O)O | -30.8% |
| CN(C)C(=O)N1CCc2c(COCC3CC3)cncc2C1 | 59% |
| O=C1Nc2ccccc2CN(CC2CCCC2)C12CCNC2 (centres undefined) | -44.5% |
| CCS(=O)(=O)N1CCC(OC)c2ccccc2N(CC(=O)NC)C(=O)C1 (centres undefined) | 43.4% |
| CN(Cc1ccco1)C[C@H]1OC[C@@H]2CCN(Cc3ccsc3)C[C@@H]21 | 62.4% |
| O=C(CCNC(=O)c1ccoc1)Nc1c(F)cccc1F | -16.7% |
| COc1cc2cc(C)c(SCCN3CCCC3)nc2cc1OC | 33.2% |
| CCn1nnc2c1C(COC)CN(Cc1ccco1)C2 (centres undefined) | -30.1% |
| CC1(C(=O)NCc2cccc(C(F)(F)F)c2)CCOCC1 | 15.9% |
| N[C@@H]1CC[C@H](C(=O)NCCc2nc(-c3ccccc3)cs2)C1 | -9.2% |
| OC1CCN(C2CCN(c3ccc(Cn4ccnc4)cn3)CC2)CC1 | 24.4% |
| c1c2c(nn1CC1CCOCC1)C(CNC1CCOCC1)OCC2 (centres undefined) | -44.2% |
| Nc1ccc(CC2COc3ccccc3C2)cn1 (centres undefined) | 56.3% |
| Cc1ccc(C(=O)N2CCc3ncc(Cn4cccn4)n3CC2)o1 | 16.4% |
| CCn1nc(C)c2nc(C(C)C)nc(NCC(C)C)c21 | 47.4% |
| O=C(O)c1cn(CC2CCCN(c3nc4ccccc4s3)C2)nn1 (centres undefined) | 46.6% |
| O=C(c1ccnnc1)N1CCN2C[C@H](OCc3ccccn3)C[C@H]2C1 | -5.05% |

| Compound | INHIBITION |
| --- | --- |
| c1ccc(NCc2cnc3n2CCN(CC2CCOC2)CC3)nc1 (centres undefined) | 27.6% |
| Cn1nccc1C(=O)N1CCOC(Cc2ccc(Cl)cc2)C1 (centres undefined) | 0.301% |
| Cn1cccc1C(=O)N1CCc2c(CNS(C)(=O)=O)cncc2C1 | -7.29% |
| CNC(=O)CCc1cc(C2CCCN2C(=O)CO)nc(C)n1 (centres undefined) | 29.4% |
| COc1ccc(-n2cnnc2SCC(=O)N(C)C(C)C)cn1 | 59.4% |
| NCC1(c2cccc(F)c2)CCOCC1 | 50.2% |
| CS(=O)(=O)NC1CCCN(C(=O)Nc2cccnc2N2CCCC2)C1 (centres undefined) | 21.1% |
| O=C(O)c1cc2c(nc1-c1ccsc1)CCN(C(=O)C1CC1)CC2 | 40.8% |
| CC(=O)N1CCCC1(C(=O)N1CCCC1)c1cnccn1 (centres undefined) | 6.35% |
| COc1ccc(CN2C[C@@H]3COC[C@]3(COc3cccnc3)C2)cc1 | 24% |
| COCc1cn(CC2CCN(Cc3nc(C)c[nH]3)CC2)nn1 | -7.85% |
| CCCN1CCCC(O)(c2nc(C)c(COc3ccccc3)s2)CC1 (centres undefined) | 27.6% |
| O=C(CCN1CCOCC1)NC(Cc1ccsc1)c1nccs1 (centres undefined) | 5.055% |
| CC(C)Cn1cc2nc(N)[nH]cc-2c1=O | 29.2% |
| CC(C)c1nn(C)c(N(C)C)c1CNC(C)c1ccccc1F (centres undefined) | 15.5% |
| Cc1ccc(CNCC(C)Oc2ccccn2)cc1 (centres undefined) | -6.11% |
| CCOc1cc(CNCCCn2ccnc2)cc(Cl)c1OCC | 58.1% |
| O=C(C1CCCCC1)N1CCCC2(CCN(c3cnccn3)CC2)C1 | -2.35% |
| Cc1ccc2c(n1)N(CCN(C)C)CCN(C(=O)N1CCOCC1)C2 | 18.3% |
| COCCN(Cc1cccs1)c1nc(CCN)nc2ccccc12 | -17.3% |
| O=C(O)c1ccn(COc2c(Cl)cccc2Cl)n1 | 0.207% |
| Cc1nn(C)c2cnn(Cc3ccc(C(=O)NC4CC4)o3)c12 | 16.8% |
| COc1cc(NC(=O)c2ccc(C)c(F)c2)c(C(=O)N(C)C)cc1OC | 14% |
| CCN(CC)S(=O)(=O)NCC1Cc2ccccc2O1 (centres undefined) | 7.65% |
| O=C1COC2(CCN(CC3CCC3)CC2)CN1c1cncnc1 | 8.67% |
| Cc1ccc(C(CC(=O)O)NC(=O)CCc2cccs2)cc1 (centres undefined) | 31% |
